PubChem BioAssay (NCI)
Compounds without any hit were thinned out: in the full panel of roughly 83,000, 20% have a hit.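 In brief: 96-well plates, 48 h treatment, single concentration, percent growth endpoint.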 Active and inactive are the calls of the source. The calls were made as follows: active = growth percent below 10; inactive = the rest.

Columns and labels:
Experiment in all cases: NCI-60 one-dose screen, 48 h (100 = growth as untreated, 0 = no growth, -100 = all killed)
Details in all cases: 10 µM unless noted
SR leukemia = tested on: SR leukemia
RPMI-8226 leukemia = tested on: RPMI-8226 leukemia
OVCAR-8 ovarian = tested on: OVCAR-8 ovarian
OVCAR-5 ovarian = tested on: OVCAR-5 ovarian
OVCAR-4 ovarian = tested on: OVCAR-4 ovarian
SK-OV-3 ovarian = tested on: SK-OV-3 ovarian
IGROV1 ovarian = tested on: IGROV1 ovarian
OVCAR-3 ovarian = tested on: OVCAR-3 ovarian
HS 578T breast = tested on: HS 578T breast
NCI/ADR-RES ovarian = tested on: NCI/ADR-RES ovarian

Measured: growth

CO/N=C(/C)c1ccc(NC(=O)CSc2nnc(-c3ccncc3)n2-c2ccccc2)cc1
active: OVCAR-8 ovarian 1.47% | OVCAR-4 ovarian -30.7% | HS 578T breast -0.835% | NCI/ADR-RES ovarian 0.0208%
inactive: SR leukemia 99.6% | RPMI-8226 leukemia 80.8% | OVCAR-5 ovarian 79.5% | SK-OV-3 ovarian 24.1% | IGROV1 ovarian 33.4% | OVCAR-3 ovarian 29.3%

CCOC(=O)C(=Cc1cccc(Cl)c1)C(=O)OCC
inactive: OVCAR-5 ovarian 13.9% | OVCAR-4 ovarian 59.9% | SK-OV-3 ovarian 100% | OVCAR-3 ovarian 33.8% | HS 578T breast 68%
active: SR leukemia 6.69% | RPMI-8226 leukemia -8.77% | OVCAR-8 ovarian -8.33% | IGROV1 ovarian 9.1% | NCI/ADR-RES ovarian 4.71%

C[C@]12C=CC(=O)C=C1CCC1C2[C@@H](O)C[C@@]2(C)C1CC[C@]2(O)C(=O)COC(=O)CCC(=O)O (some centres not stated)
inactive: SR leukemia 98% | RPMI-8226 leukemia 64.3% | OVCAR-8 ovarian 91.3% | OVCAR-5 ovarian 89.9% | OVCAR-4 ovarian 98.4% | SK-OV-3 ovarian 80.2% | IGROV1 ovarian 102% | OVCAR-3 ovarian 119% | HS 578T breast 119% | NCI/ADR-RES ovarian 92.1%

CC(C)=CCC[C@](C)(O)[C@H]1CC[C@]2(C)[C@@H]1CC[C@@H]1[C@@]3(C)Cc4nccnc4C(C)(C)[C@@H]3CC[C@]12C
inactive: SR leukemia 43.7% | RPMI-8226 leukemia 43.2% | OVCAR-8 ovarian 101% | OVCAR-5 ovarian 89.9% | OVCAR-4 ovarian 90.1% | SK-OV-3 ovarian 84.1% | IGROV1 ovarian 104% | OVCAR-3 ovarian 90.3% | HS 578T breast 97.6% | NCI/ADR-RES ovarian 83.6%

O=C(NCc1ccccc1)Nc1ccccc1CNc1nc(Nc2ccc(OCCN3CCCC3)cc2)ncc1Cl
active: SR leukemia 7.02%
inactive: RPMI-8226 leukemia 76.1% | OVCAR-8 ovarian 89.9% | OVCAR-5 ovarian 112% | OVCAR-4 ovarian 81.2% | SK-OV-3 ovarian 99.3% | IGROV1 ovarian 100% | OVCAR-3 ovarian 104% | HS 578T breast 98% | NCI/ADR-RES ovarian 92.2%

CN(C)CCCC1(c2ccc(F)cc2)OCc2cc(-c3cccc4[nH]ccc34)ccc21 (configuration not stated)
inactive: RPMI-8226 leukemia 39.7% | OVCAR-8 ovarian 20.5% | OVCAR-5 ovarian 70.1% | OVCAR-4 ovarian 30.9% | SK-OV-3 ovarian 52.5% | IGROV1 ovarian 20.2% | OVCAR-3 ovarian 31% | HS 578T breast 31.7% | NCI/ADR-RES ovarian 25.9%
active: SR leukemia -14.9%

Cc1nnc(NC(=O)c2nc(S(=O)(=O)Cc3ccc(F)cc3)ncc2Cl)s1
inactive: RPMI-8226 leukemia 37% | OVCAR-8 ovarian 56.4% | OVCAR-5 ovarian 85.6% | OVCAR-4 ovarian 101% | SK-OV-3 ovarian 101% | IGROV1 ovarian 91.1% | OVCAR-3 ovarian 21.8% | HS 578T breast 93.1% | NCI/ADR-RES ovarian 93%
active: SR leukemia 1.43%

CCOC(=O)CNP(=O)(OC[C@@H](Cc1ccccc1)NC(=O)c1cc2ccccc2s1)Oc1ccccc1 (some centres not stated)
inactive: SR leukemia 23.9% | RPMI-8226 leukemia 79.6% | OVCAR-8 ovarian 89.1% | OVCAR-5 ovarian 95.4% | OVCAR-4 ovarian 88.4% | SK-OV-3 ovarian 91.2% | IGROV1 ovarian 79.9% | OVCAR-3 ovarian 79.9% | HS 578T breast 76.5% | NCI/ADR-RES ovarian 51.4%

Cc1ccc(C(C(N)=O)C(C(N)=O)c2ccccc2)cc1 (configuration not stated)
inactive: SR leukemia 92% | RPMI-8226 leukemia 95.4% | OVCAR-8 ovarian 103% | OVCAR-5 ovarian 114% | OVCAR-4 ovarian 115% | SK-OV-3 ovarian 114% | IGROV1 ovarian 105% | OVCAR-3 ovarian 114% | HS 578T breast 124% | NCI/ADR-RES ovarian 122%

COc1ccc(C/C(C)=C(/c2ccc(OCCN3CCCCC3)cc2)c2ccc(OC(=O)NCc3ccccc3)cc2)cc1
active: SR leukemia -58% | RPMI-8226 leukemia -62.3% | OVCAR-8 ovarian -83.5% | OVCAR-5 ovarian -78.6% | OVCAR-4 ovarian -91.4% | SK-OV-3 ovarian -93.7% | IGROV1 ovarian -71.1% | OVCAR-3 ovarian -89.2% | HS 578T breast -57.6% | NCI/ADR-RES ovarian -75.7%

O=C1/C(=C/c2ccc(Cl)c(Cl)c2)CN(C(=O)C(Cl)Cl)C/C1=C\c1ccc(Cl)c(Cl)c1
active: SR leukemia 4.68% | RPMI-8226 leukemia -27.9% | OVCAR-8 ovarian 0.621% | OVCAR-5 ovarian -69.1% | OVCAR-4 ovarian -16.8% | IGROV1 ovarian -74.3% | OVCAR-3 ovarian -97.9% | HS 578T breast -5.11% | NCI/ADR-RES ovarian 3.64%
inactive: SK-OV-3 ovarian 25.2%

O=C(c1cc2ccccc2o1)c1nn(-c2ccccc2)/c(=N/N=Cc2cn(-c3ccccc3)nc2-c2cc3ccccc3oc2=O)s1
inactive: SR leukemia 72.7% | RPMI-8226 leukemia 90.9% | OVCAR-8 ovarian 97.5% | OVCAR-5 ovarian 105% | OVCAR-4 ovarian 93.3% | SK-OV-3 ovarian 127% | IGROV1 ovarian 99.1% | OVCAR-3 ovarian 100% | HS 578T breast 99.8% | NCI/ADR-RES ovarian 96.5%

COc1ccc(-c2nn(-c3ccccc3)cc2/C=C2/SC(=S)N(C)C2=O)cc1
inactive: SR leukemia 29.3% | RPMI-8226 leukemia 89.8% | OVCAR-8 ovarian 49.8% | OVCAR-5 ovarian 76.3% | SK-OV-3 ovarian 90.8% | OVCAR-3 ovarian 53% | HS 578T breast 39.3% | NCI/ADR-RES ovarian 74.5%
active: OVCAR-4 ovarian -24%

COc1cc(C(=O)n2nc(N3CCN(C)CC3)c3cc(N)ccc32)cc(OC)c1OC
inactive: SR leukemia 13.3% | RPMI-8226 leukemia 33.3% | OVCAR-8 ovarian 30.3% | OVCAR-5 ovarian 50.4% | OVCAR-4 ovarian 49.7% | SK-OV-3 ovarian 28.1% | IGROV1 ovarian 32.5% | HS 578T breast 44.5% | NCI/ADR-RES ovarian 67.9%
active: OVCAR-3 ovarian 4.26%

N#Cc1c(-c2ccc(Cl)cc2)nc(NN=Cc2cccc(O)c2)nc1N1CCOCC1
inactive: RPMI-8226 leukemia 37.4% | OVCAR-8 ovarian 65.4% | OVCAR-5 ovarian 97.4% | OVCAR-4 ovarian 72.4% | SK-OV-3 ovarian 98% | OVCAR-3 ovarian 77.7% | HS 578T breast 89.4%
active: SR leukemia 4.7%

CC(=O)OC[C@]12CCC(C)(C)C[C@H]1[C@@]1(O)[C@H](O)C[C@@H]3[C@@]4(C)CCCNC(C)(C)[C@@H]4CC[C@@]3(C)[C@]1(C)CC2
inactive: SR leukemia 99.3% | RPMI-8226 leukemia 107% | OVCAR-8 ovarian 111% | OVCAR-5 ovarian 102% | OVCAR-4 ovarian 120% | SK-OV-3 ovarian 111% | OVCAR-3 ovarian 119% | HS 578T breast 110%

CCCCCCCCCCCCCCCC(N)c1ccccc1 (configuration not stated)
active: SR leukemia -26.1% | RPMI-8226 leukemia -27.9% | OVCAR-8 ovarian -26.3% | OVCAR-4 ovarian -15.8% | OVCAR-3 ovarian -70.2% | NCI/ADR-RES ovarian -31.1%
inactive: OVCAR-5 ovarian 79.7% | SK-OV-3 ovarian 77.1% | HS 578T breast 60.6%

CC(=O)N(N=Nc1ccccc1)c1cccc2ccccc12
inactive: SR leukemia 74.1% | RPMI-8226 leukemia 102% | OVCAR-8 ovarian 84.1% | OVCAR-5 ovarian 75.8% | OVCAR-4 ovarian 94.5% | SK-OV-3 ovarian 82.7% | OVCAR-3 ovarian 125% | HS 578T breast 101% | NCI/ADR-RES ovarian 78.5%

CC(C)(C)n1cc(-c2ccnc(NCCNS(=O)(=O)c3cccc(F)c3)c2)c(-c2ccccc2)n1
inactive: SR leukemia 32.6% | RPMI-8226 leukemia 61% | OVCAR-8 ovarian 87.9% | OVCAR-5 ovarian 105% | OVCAR-4 ovarian 72.7% | SK-OV-3 ovarian 102% | IGROV1 ovarian 97.2% | OVCAR-3 ovarian 101% | HS 578T breast 92.9% | NCI/ADR-RES ovarian 89.5%

O=C1/C(=C/c2ccc(Cl)cc2)COc2ccc(O)cc21
inactive: OVCAR-8 ovarian 77.8% | OVCAR-5 ovarian 88.7% | OVCAR-4 ovarian 84% | SK-OV-3 ovarian 132% | OVCAR-3 ovarian 75.5% | HS 578T breast 83.1% | NCI/ADR-RES ovarian 88.7%
active: SR leukemia 5.45% | RPMI-8226 leukemia -31.8%

Cc1ccc(-c2cc(-c3ccc(Cl)cc3)nc(NC(=O)c3cccnc3)n2)cc1
inactive: SR leukemia 89.1% | RPMI-8226 leukemia 86.3% | OVCAR-8 ovarian 103% | OVCAR-5 ovarian 102% | OVCAR-4 ovarian 100% | SK-OV-3 ovarian 109% | OVCAR-3 ovarian 115% | HS 578T breast 103%

CN1CCN(c2ccc(NC(=O)c3cncnc3Nc3ccc(OCc4ccccn4)c(Cl)c3)cc2)CC1
active: SR leukemia 4.59%
inactive: RPMI-8226 leukemia 23.3% | OVCAR-8 ovarian 15.2% | OVCAR-5 ovarian 46.4% | OVCAR-4 ovarian 61.8% | SK-OV-3 ovarian 99.4% | OVCAR-3 ovarian 70.6% | HS 578T breast 67.4% | NCI/ADR-RES ovarian 70.5%

O=C(CCCCCCN1CC(=O)N2[C@H](c3cc(Br)cs3)c3[nH]c4ccccc4c3C[C@H]2C1=O)NO
inactive: SR leukemia 17.2% | RPMI-8226 leukemia 11.8% | OVCAR-8 ovarian 28% | OVCAR-5 ovarian 38% | OVCAR-4 ovarian 63% | SK-OV-3 ovarian 61.9% | OVCAR-3 ovarian 38.4% | HS 578T breast 44.8% | NCI/ADR-RES ovarian 78.9%

Cc1cc2c(O)c(-c3cccc(Cl)c3)c3sc(=O)oc3c2cc1C
inactive: SR leukemia 18.6% | RPMI-8226 leukemia 12.1% | OVCAR-8 ovarian 41.9% | OVCAR-5 ovarian 106% | OVCAR-4 ovarian 13.4% | SK-OV-3 ovarian 59.4% | OVCAR-3 ovarian 18.6% | HS 578T breast 48.2%

CC(C)CCNC(=O)Cn1cccc(NC(=O)OCc2ccccc2)c1=O
inactive: SR leukemia 107% | RPMI-8226 leukemia 92.6% | OVCAR-8 ovarian 104% | OVCAR-5 ovarian 127% | OVCAR-4 ovarian 98.7% | SK-OV-3 ovarian 101% | OVCAR-3 ovarian 107% | HS 578T breast 103% | NCI/ADR-RES ovarian 93.9%

CN1CCN(c2ccc(NC(=O)c3nc4ccc5[nH]ncc5c4c4c3CCCC4)cc2C(F)(F)F)CC1
active: OVCAR-8 ovarian 3.3%
inactive: SR leukemia 13.6% | RPMI-8226 leukemia 24.1% | OVCAR-5 ovarian 85.5% | OVCAR-4 ovarian 65.2% | SK-OV-3 ovarian 100% | OVCAR-3 ovarian 11.5% | HS 578T breast 77.6% | NCI/ADR-RES ovarian 70%

COc1ccc(C2=Nc3c/c(=C\c4c(O)[nH]c5ccc(Cl)cc45)ccc3=N2)cc1
inactive: RPMI-8226 leukemia 22.7% | OVCAR-8 ovarian 51.7% | OVCAR-5 ovarian 82.9% | OVCAR-4 ovarian 64.2% | SK-OV-3 ovarian 64.6% | OVCAR-3 ovarian 32.7% | HS 578T breast 41.8% | NCI/ADR-RES ovarian 12.7%
active: SR leukemia 2.44%

CCOC(=O)C#Cc1c(C(=O)OCC)nnn1[C@@H]1O[C@H](CO)[C@H]2OC3(CCCCC3)O[C@H]21
active: SR leukemia -8.98% | OVCAR-3 ovarian 4.07%
inactive: RPMI-8226 leukemia 14.2% | OVCAR-8 ovarian 95.3% | OVCAR-5 ovarian 105% | OVCAR-4 ovarian 56% | SK-OV-3 ovarian 98.1% | HS 578T breast 89.7% | NCI/ADR-RES ovarian 100%
